These results are taken from PubChem BioAssay.

The nature of the first experiment: small-molecule binders of probe aNOTCH3, primary screen, biochemical, small-molecule microarray, 635/667 nm fluorescence (AID 1120).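 Also: probe is a biotin-tagged antibody raised against NOTCH3 rather than NOTCH3 protein; score merges spot fluorescence near 667 nm with spot signal to noise.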 The conditions noted are these: higher = more signal.
Take `CCN(CC)c1ccc(N2CC=CC34O[C@@H]5/C=C\CCC(C)OC(=O)C5[C@H]3C(=O)N(CCO)[C@@H]4C2=O)cc1` (stereo partly drawn): the composite z-score was -0.152.

`CCOC(=O)C[C@H]1[C@H](OC(=O)c2ccccc2-c2ccccc2)[C@@H](NC(=O)CC(C)C)c2cc(OCCCO)ccc2N1C(=O)c1ccc2ccccc2n1`: the composite z-score is -0.0031.

As for `O=C1O[C@@H](c2ccccc2)[C@@H](c2ccccc2)N2[C@@H](c3ccccc3OCCO)[C@]3(C(=O)Nc4ccc(C#CC5=CCCCC5)cc43)[C@@H](C(=O)NC[C@H](O)c3ccccc3)[C@H]12`, the composite z-score is 0.0522.

Compound `C=CCOC(=O)[C@@H]1[C@H]2C(=O)O[C@H](c3ccccc3)[C@H](c3ccccc3)N2[C@H](c2ccc(OCCOC(=O)[C@H]3C[C@H]4C(=O)N[C@@H](CC(C)C)C(=O)N4[C@H]3c3ccc(O)cc3)cc2)[C@@]12C(=O)Nc1ccc(I)cc12` showed a composite z-score of 0.154.

Regarding `NCCCCCCNC(=O)[C@H]1C[C@H]2C(=O)N[C@@H](Cc3ccccc3)C(=O)N2[C@H]1c1ccc(O)cc1`, the composite z-score is -0.0048.

On to `O=C1OCC=C[C@H]2OC34C=CCN(Cn5nnc6ccccc65)C(=O)[C@H]3N(CCCCCCO)C(=O)[C@@H]4[C@@H]12` (stereo partly drawn), for which the composite z-score is -0.165.

Take `COc1ccc([Si](C)(C)[C@H]2[C@H](CCn3cc([C@H](O)c4ccccc4)nn3)O[C@@]3(C(=O)N(Cc4ccc(N5CCC5=O)cc4)c4ccccc43)[C@@H]2C)cc1`: the composite z-score is -0.0647.

A short description of another experiment: small-molecule binders of probe aNOTCH2, primary screen, biochemical, small-molecule microarray, 635/667 nm fluorescence (AID 1121).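 Also: score merges feature fluorescence read at 667 nm with its signal to noise.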 The conditions noted are these: higher = more signal.
Turning to `[N-]=[N+]=Nc1ccccc1[C@H]1OC(c2ccc(OCCCO)cc2)=N[C@@]1(CCS(=O)(=O)c1ccccc1)C(=O)N1CCCCC1`, the composite z-score was -0.0439.

Turning to `CN(C)CCCNC(=O)[C@@H]1c2ccccc2C(=O)N(CC23CC4CC(CC(C4)C2)C3)[C@H]1c1ccc(CO)cc1`, the composite z-score was -0.0984.

The compound `COC(=O)[C@]1(CCS(=O)(=O)c2ccccc2)N=C(c2ccc(OCCCO)cc2)O[C@@H]1c1ccccc1CN=[N+]=[N-]` yielded a composite z-score of 0.062.

With `O=C(NC1CC1)[C@@H]1c2ccccc2C(=O)N(Cc2ccccc2)[C@H]1c1ccc(CO)cc1`, the composite z-score was -0.127.

`COC(=O)C1(Cc2ccccc2)C=C2C(=C(c3ccccc3)C(=O)C2C)CN1` (stereo not drawn): the composite z-score stood at 0.839.

Turning to `NC(N)=NCc1cn(CCc2c[nH]c3ccccc23)nn1`, the composite z-score is -0.12.

With `CC(=O)n1cc(C(O)C2C=CC3C(=O)N(c4ccccc4)C(=O)C3N2Nc2ccccc2)c2ccccc21` (stereo not drawn), the composite z-score stood at 0.207.

Consider `CC(C)C(O)C1C=CC2C(=O)N(C)C(=O)C2N1N(c1ccccc1)c1ccccc1` (stereo not drawn), for which the composite z-score is -0.0482.

Regarding `C=C(CCCC)/C(=C/C[C@@H](OC(C)=O)c1ccc(CO)o1)c1cc(C(=O)OC)ccc1OC`, the composite z-score was -0.0741.

The compound `COCCOC(=O)N1C(=O)[C@@]2(c3cc(C#Cc4ccc(OC)cc4)ccc31)[C@H](C(=O)N1CCCCCCC1)[C@H]1C(=O)O[C@H](c3ccccc3)[C@H](c3ccccc3)N1[C@@H]2c1ccc(O)cc1` came in with a composite z-score of 0.0137.

With `C#CCNC(=O)[C@H](Cc1ccccc1)NC(=O)[C@@H](N=[N+]=[N-])C(C)C`, the composite z-score is -0.134.

Take `COc1c(C)cc(-c2cc3c(c(-c4ccccc4)n2)[Si](C(C)C)(C(C)C)OC3)cc1C`: the composite z-score is -0.21.

On to `CN(C)CCCCNC(=O)[C@H]1C[C@H]2C(=O)N[C@@H](CCCCN(C)C)C(=O)N2[C@H]1c1cccc(OCCO)c1`, for which the composite z-score was -0.237.

`COC(=O)C1(Cc2ccccc2)C=C2C(=C(C(C)C)C(=O)C2C)CN1` (stereo not drawn) came in with a composite z-score of 0.168.

For the compound `[N-]=[N+]=NCc1ccccc1C[C@@]1(C(N)=O)N=C(c2ccc(OCCCO)cc2)O[C@@H]1c1ccccc1CN=[N+]=[N-]`, the composite z-score was -0.0386.

As for `C=CCNC(=O)[C@@H]1[C@H]2C(=O)O[C@H](c3ccccc3)[C@H](c3ccccc3)N2[C@H](c2ccccc2OCCO)[C@@]12C(=O)N(C(=O)OCCOC)c1ccc(C#CC3=CCCCC3)cc12`, the composite z-score was -0.0664.

With `[N-]=[N+]=NCc1ccccc1C[C@@]1(C(=O)NCCN2CCOCC2)N=C(c2ccc(OCCCO)cc2)O[C@@H]1c1ccccc1N=[N+]=[N-]`, the composite z-score was -0.116.

For `O=C1OCC=C[C@H]2OC34C=CCN(c5ccc(Cl)cc5)C(=O)[C@H]3N(CCCCCO)C(=O)[C@@H]4[C@@H]12` (stereo partly drawn), the composite z-score is -0.168.

Take `CN(C)C(=O)[C@]1(CCC(=O)OC(C)(C)C)N=C(c2ccc(OCCCO)cc2)O[C@@H]1c1ccccc1`: the composite z-score is -0.0308.

Consider `CCCNC(=O)[C@@]1(c2ccc([N+](=O)[O-])cc2)CC(=O)N(C2CCCCC2)[C@@H]1c1ccc(CO)cc1I`, for which the composite z-score was -0.0635.

For the compound `COC(=O)C[C@H]1O[C@]2(C(=O)N(C)c3ccccc32)[C@@H](C)[C@@H]1[Si](C)(C)c1ccc(C)cc1`, the composite z-score was -0.117.

Take `COCCOC(=O)N1C(=O)[C@@]2(c3cc(C#CC4(O)CCCCCC4)ccc31)[C@H](c1ccccc1OCCO)N1[C@H](c3ccccc3)[C@H](c3ccccc3)OC(=O)[C@H]1[C@@H]2C(N)=O`: the composite z-score is -0.0942.

For the compound `CO[C@H]1O[C@H](CO)[C@@H](OC(=O)c2ccc(Br)cc2)[C@@H]2OC(=O)[C@@H](Cc3ccc4ccccc4c3)C/C=C/C[C@H](Cc3ccc4ccccc4c3)C(=O)O[C@@H]12`, the composite z-score is 0.0043.

On to `COCCCNC(=O)[C@]1(Cc2ccccc2N=[N+]=[N-])N=C(c2ccc(OCCCO)cc2)O[C@@H]1c1ccccc1N=[N+]=[N-]`, for which the composite z-score is -0.0372.

On to `C=CCOC(=O)[C@H]1[C@@H]2C(=O)O[C@@H](c3ccccc3)[C@@H](c3ccccc3)N2[C@@H](c2ccc(OCCOC(=O)[C@H]3C[C@H]4C(=O)N[C@@H](CCCC[N+](C)(C)C)C(=O)N4[C@H]3c3cccc(OCCO)c3)cc2)[C@]12C(=O)Nc1ccc(I)cc12`, for which the composite z-score is -0.161.

`COc1ccc(NN2C(C(O)c3ccco3)C=CC3C(=O)N(C4CCCCC4)C(=O)C32)cc1` (stereo not drawn): the composite z-score is -0.115.

As for `O=C1NC(=O)C2C1C=CC(C(O)c1ccc(Br)cc1)N2Nc1ccccn1` (stereo not drawn), the composite z-score came to 0.176.

Turning to `C[C@]1(C(=O)O)c2ccccc2C(=O)N(Cc2ccccc2)[C@H]1c1ccc(CO)cc1`, the composite z-score was -0.0859.

For the compound `COCCOC(=O)N1C(=O)[C@@]2(c3cc(C#CC4(O)CCCCCC4)ccc31)[C@H](C(N)=O)[C@H]1C(=O)O[C@H](c3ccccc3)[C@H](c3ccccc3)N1[C@@H]2c1ccc(O)cc1`, the composite z-score is -0.0349.

For the compound `CCN(CC)c1ccc(N2CC=CC34O[C@@H]5/C=C\CCC(C)OC(=O)C5[C@H]3C(=O)N(CCO)[C@@H]4C2=O)cc1` (stereo partly drawn), the composite z-score was -0.132.

Consider `CCOC(=O)C[C@H]1[C@H](OC(=O)c2ccccc2-c2ccccc2)[C@@H](NC(=O)CC(C)C)c2cc(OCCCO)ccc2N1C(=O)c1ccc2ccccc2n1`, for which the composite z-score was -0.13.

For the compound `O=C1O[C@@H](c2ccccc2)[C@@H](c2ccccc2)N2[C@@H](c3ccccc3OCCO)[C@]3(C(=O)Nc4ccc(C#CC5=CCCCC5)cc43)[C@@H](C(=O)NC[C@H](O)c3ccccc3)[C@H]12`, the composite z-score was -0.124.

In the case of `C=CCOC(=O)[C@@H]1[C@H]2C(=O)O[C@H](c3ccccc3)[C@H](c3ccccc3)N2[C@H](c2ccc(OCCOC(=O)[C@H]3C[C@H]4C(=O)N[C@@H](CC(C)C)C(=O)N4[C@H]3c3ccc(O)cc3)cc2)[C@@]12C(=O)Nc1ccc(I)cc12`, the composite z-score is -0.153.

Regarding `NCCCCCCNC(=O)[C@H]1C[C@H]2C(=O)N[C@@H](Cc3ccccc3)C(=O)N2[C@H]1c1ccc(O)cc1`, the composite z-score was -0.176.

With `O=C1OCC=C[C@H]2OC34C=CCN(Cn5nnc6ccccc65)C(=O)[C@H]3N(CCCCCCO)C(=O)[C@@H]4[C@@H]12` (stereo partly drawn), the composite z-score was -0.126.

As for `COc1ccc([Si](C)(C)[C@H]2[C@H](CCn3cc([C@H](O)c4ccccc4)nn3)O[C@@]3(C(=O)N(Cc4ccc(N5CCC5=O)cc4)c4ccccc43)[C@@H]2C)cc1`, the composite z-score was -0.167.
